PubChem BioAssay (NCI)
This is part of a sample that, as a whole, favours compounds with a hit. Of some 83,000 tested, about 20% had one in any assay.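 Results are percent growth after 48 hours of single-concentration exposure. 100 means growth as in untreated cells, lower positive values show inhibition; negative values down to -100 show cell death.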 Unmarked numbers belong to inactive results. Calls of active or inactive are those of the source. The calls were made as follows: active = growth percent below 10; inactive = the rest.

What was measured:
Assay in all cases: NCI-60 one-dose screen, 48 h (100 = growth as untreated, 0 = no growth, -100 = all killed)
Conditions in all cases: 10 µM unless noted
NCI-H23 lung = test system: NCI-H23 lung
NCI-H226 lung = test system: NCI-H226 lung
NCI-H322M lung = test system: NCI-H322M lung
HOP-62 NSCLC = test system: HOP-62 NSCLC
NCI-H460 lung = test system: NCI-H460 lung
HOP-92 NSCLC = test system: HOP-92 NSCLC
NCI-H522 lung = test system: NCI-H522 lung
A549/ATCC NSCLC = test system: A549/ATCC NSCLC
786-0 renal = test system: 786-0 renal
COLO 205 colon = test system: COLO 205 colon
DU-145 prostate = test system: DU-145 prostate
K-562 leukemia = test system: K-562 leukemia
MALME-3M melanoma = test system: MALME-3M melanoma
MDA-MB-231 breast = test system: MDA-MB-231 breast
SF-268 CNS = test system: SF-268 CNS
SF-295 CNS = test system: SF-295 CNS
SF-539 CNS = test system: SF-539 CNS
UACC-257 melanoma = test system: UACC-257 melanoma
RXF 393 renal = test system: RXF 393 renal

Row | SMILES | growth (NCI-H23 lung) | growth (NCI-H226 lung) | growth (NCI-H322M lung) | growth (HOP-62 NSCLC) | growth (NCI-H460 lung) | growth (HOP-92 NSCLC) | growth (NCI-H522 lung) | growth (A549/ATCC NSCLC) [%] | growth (786-0 renal) | growth (COLO 205 colon) | growth (DU-145 prostate) | growth (K-562 leukemia) | growth (MALME-3M melanoma) | growth (MDA-MB-231 breast) | growth (SF-268 CNS) | growth (SF-295 CNS) | growth (SF-539 CNS) | growth (UACC-257 melanoma) | growth (RXF 393 renal) [%]
1 | O=C1/C(=C/c2ccc([N+](=O)[O-])cc2)COc2ccc(O)c(O)c21 | 11.1% | 50.9% | 42.7% | 4.16% (active) | -17.2% (active) | -4.37% (active) | -52.7% (active) | 34.5 | -60.5% (active) | 16.3% | -19.1% (active) | 5.31% (active) | -44.2% (active) | -27.1% (active) | -25.3% (active) | 83.7% | -91.6% (active) | 40.3% | –
2 | CCCCC1COc2cccc3c(SCC(=O)N(C)c4cccc(Cl)c4)cc[n+]1c23 (centres undefined) | 99.9% | 103% | 107% | 109% | 113% | 113% | 96.9% | 109 | 107% | 110% | 120% | 97.8% | 104% | 101% | 118% | 99.3% | 97.5% | 113% | –
3 | O[C@H]1CO[C@H]2[C@@H]1OC[C@@H]2Oc1ccc(Nc2ccnc(Nc3ccc(O[C@H]4CO[C@H]5[C@@H]4OC[C@@H]5O)c(Cl)c3)n2)cc1Cl | -1.73% (active) | 4.09% (active) | -4.12% (active) | -28.9% (active) | 1.27% (active) | -20% (active) | -4.53% (active) | 21.7 | 24.7% | 12% | 7.26% (active) | 5.05% (active) | 13.2% | 21.8% | 16.4% | 7.74% (active) | 8.89% (active) | 31.8% | –
4 | CC(=O)Nc1ccc(-c2cc3c(NCc4ccc(F)cc4)ncnc3s2)cc1 | 77.5% | 78.4% | 82.7% | 58% | 77.3% | 76% | 56.6% | 83.9 | 82.7% | 106% | 86.3% | 86.8% | 59.5% | 83% | 68% | 82.6% | 56.6% | 86.8% | –
5 | COc1ccc(/C=C2\COc3ccc(O)cc3C2=O)cc1OC | 105% | 97% | 90.4% | 76% | 67.6% | 59.1% | 35.2% | 91.2 | 88.2% | 93.9% | 65.7% | 8.84% (active) | 92.6% | 87.5% | 93.1% | 103% | 83.2% | 80.2% | –
6 | COc1cc(/C=C/c2nc(Nc3ccc(S(=O)(=O)Nc4cc(C)on4)cc3)c3ccccc3n2)ccc1O | 74.3% | 85.8% | 87.8% | 78.8% | 65.5% | 83.9% | 42.4% | 75.3 | 94.4% | 106% | 92.2% | 17.8% | 62.6% | 62.8% | 76.1% | 70.8% | 61.9% | 83.2% | –
7 | COc1ccc(/C(C)=C(\c2ccc(Cl)cc2)c2ccc(OCCN3CCCC3)cc2)cc1F | 55.1% | 69.3% | 62.2% | -17.6% (active) | -55.6% (active) | 65.8% | 71.1% | 42.2 | 4.18% (active) | -40.6% (active) | 49.6% | -1.68% (active) | -38.2% (active) | 36.7% | 54.7% | -42.9% (active) | 3.19% (active) | 2.99% (active) | –
8 | COc1ccc(NC(=O)c2cccc(-c3cc(=O)c4c(O)c(OC)c(OC)cc4o3)c2)cc1 | 91.3% | 91.9% | 99.5% | 72.2% | 92.7% | 23.6% | 79.4% | 81.3 | 43% | 97.6% | 96.9% | 91.8% | 80.6% | – | 54.6% | 104% | 56.1% | 79.2% | 92
